# Measured values taken from publication PMC4336329 (PLoS ONE, 2015).
# In all, about 310,000 compounds went through this assay and about 2,200 (0.71%) showed an effect of 50% or more. The effect is printed as a negative number. Shown is part of a subset that was picked to be rich in strong results.
# Target: human ether-à-go-go-related gene (hERG) potassium channel (human, UniProt Q12809)
# Assay: primary screen, population patch clamp on CHO cells stably expressing hERG; higher = less effect of the substance
# Sequence of human ether-à-go-go-related gene (hERG) potassium channel (Q12809 whole entry, looked up): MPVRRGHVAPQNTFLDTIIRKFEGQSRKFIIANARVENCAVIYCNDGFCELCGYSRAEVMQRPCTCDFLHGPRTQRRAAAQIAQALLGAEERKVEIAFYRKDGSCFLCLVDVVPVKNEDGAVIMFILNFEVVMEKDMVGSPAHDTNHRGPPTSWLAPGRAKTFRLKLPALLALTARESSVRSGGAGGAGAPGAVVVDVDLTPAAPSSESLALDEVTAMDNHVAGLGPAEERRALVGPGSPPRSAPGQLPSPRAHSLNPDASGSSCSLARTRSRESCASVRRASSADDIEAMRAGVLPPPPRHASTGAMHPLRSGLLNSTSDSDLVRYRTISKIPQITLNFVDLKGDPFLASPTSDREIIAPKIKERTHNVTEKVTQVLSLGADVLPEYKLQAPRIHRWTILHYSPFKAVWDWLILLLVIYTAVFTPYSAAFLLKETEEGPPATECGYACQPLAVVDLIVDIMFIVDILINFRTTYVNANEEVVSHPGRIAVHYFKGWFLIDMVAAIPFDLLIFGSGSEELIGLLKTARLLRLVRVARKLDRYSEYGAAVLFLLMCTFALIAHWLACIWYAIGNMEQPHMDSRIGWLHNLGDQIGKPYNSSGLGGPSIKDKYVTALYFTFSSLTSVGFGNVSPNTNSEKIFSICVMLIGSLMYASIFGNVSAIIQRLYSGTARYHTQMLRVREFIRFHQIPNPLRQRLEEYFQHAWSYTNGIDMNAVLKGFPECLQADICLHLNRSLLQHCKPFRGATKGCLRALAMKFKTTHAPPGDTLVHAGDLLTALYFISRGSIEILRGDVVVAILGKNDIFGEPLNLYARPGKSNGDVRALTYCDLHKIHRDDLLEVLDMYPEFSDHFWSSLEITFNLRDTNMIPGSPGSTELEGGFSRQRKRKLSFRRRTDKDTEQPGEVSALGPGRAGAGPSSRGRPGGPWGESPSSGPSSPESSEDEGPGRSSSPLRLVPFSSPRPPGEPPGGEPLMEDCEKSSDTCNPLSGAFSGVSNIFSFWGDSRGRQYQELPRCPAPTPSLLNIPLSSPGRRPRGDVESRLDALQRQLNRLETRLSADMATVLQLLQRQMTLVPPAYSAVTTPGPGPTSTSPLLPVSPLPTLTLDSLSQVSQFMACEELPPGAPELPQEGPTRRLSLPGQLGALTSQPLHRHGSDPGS
row,SMILES,"hERG current change (%, negative = inhibition) at 1uM [%]"
1,CCC[C@H](CN[C@@H](CNC)[C@H](C)CC)NCCc1cc(C(F)(F)F)cc(C(F)(F)F)c1,0.0872
2,O=C(CSc1nc2ccccc2c(=O)[nH]1)N1CCN(c2ccccc2)CC1,12.9
3,CCCCn1c(N)c(N(CCOC)C(=O)c2ccc(-c3cccc(C(F)(F)F)c3)o2)c(=O)[nH]c1=O,10.2
4,O=C(CCCN1C(=O)c2ccccc2C1=O)Nc1nncs1,14.9
5,CC(N=C1NS(=O)(=O)c2ccccc21)C(=O)OCC(=O)N(C)C1CCS(=O)(=O)C1 (stereo not shown),-1.85
6,CCCn1c(=O)c(C(=O)c2ccccc2)nc2ccccc21,-0.484
7,Cc1ccc(CN2C3CCCC2CC(NC(=S)NCc2ccccc2)C3)cc1 (stereo not shown),-54.4
8,O=C(N/C(=C/c1cccs1)C(=O)N1CCOCC1)c1cccs1,8.07
9,Cc1nn2cc(-c3ccc(Cl)cc3)cnc2c1Cl,13.1
10,CCOC(=O)N1CCN(Cc2cn[nH]c2-c2ccc(-c3ccccc3)cc2)CC1,7.03
11,CCCc1cc(=O)oc2c(C)c(OCC(=O)NCCN3CCOCC3)ccc12,-6.02
12,Cc1ccc(C2C(=O)N(C3CCC(C)CC3)CC(=O)N2C2CCCC2)cc1 (stereo not shown),-13.1
13,Cc1ccc(Cn2ncc3c(NCCN(C)C)ncnc32)cc1,1.2
14,CC(C)CN1CCN(Cc2nc3ccccc3s2)CC1CCO (stereo not shown),-5.53
15,CCOc1ccc(NC(=O)CN(C)C(=O)CSCc2ccc(C)cc2)cc1OCC,-1.27
16,NC(=O)c1ccccc1NC(=O)CN1CCN(Cc2ccc(Cl)cc2Cl)CC1,-75.8
17,C=CCN(CC(O)c1cccc([N+](=O)[O-])c1)C(C)CCc1ccccc1.Cl (stereo not shown),-9.83
18,COCCNc1nc(SCC(=O)N2CCN(c3ccccc3)CC2)nc2ccccc12,-94.4
19,COc1cccc(CN(C)CC2CCCN(CCc3ccc(Cl)cc3)C2)c1OC (stereo not shown),-3.32
20,COc1ccc(OC)c(-n2c(CN3CCC(C(N)=O)CC3)nc3ccccc3c2=O)c1,7.22
21,COc1cc(C2NC(=O)NC(C)=C2C(=O)NCc2ccccc2)c(Cl)cc1O (stereo not shown),13.7
22,COc1cc(OC)c(CN2CCC(CO)(CCOc3ccccc3)CC2)c(OC)c1,-87.7

row,SMILES,"hERG current change (%, negative = inhibition) at 1uM [%]"
1,Cc1sc2nc(CN3CCCCC3)nc(Nc3ccc4c(c3)OCCO4)c2c1C,-89.2
2,CCCCN(C)CCNC(=O)CN1C(=O)CSc2ccc(S(=O)(=O)N3CCCCC3)cc21,-6.21
3,C=CCNC(=O)CN1CCC(n2nnc3cc(C(F)(F)F)ccc32)CC1,-0.772
4,CCOC(=O)COc1ccc(N)cc1CC(NC(C)=O)(C(=O)OCC)C(=O)OCC,-69.6
5,O=C(Oc1cccc2cccnc12)c1cccc(N2C(=O)C3C4CCC(C4)C3C2=O)c1 (stereo not shown),3.55
6,Cc1csc(SC(C)C(=O)NC2CCCCC2C)n1 (stereo not shown),7.18
7,COCCNC(=O)C1CC(c2ccccc2C(F)(F)F)=NO1 (stereo not shown),14.7
8,CCOC(=O)C1(Cc2cccc(OC)c2)CCN(Cc2ccccc2)CC1,-7.08
9,CN(C)c1nc2ccccc2c(N)c1-c1ccccc1.O=C(O)C(=O)O,-39.7
10,Cc1c(C#N)c2ccccc2n1CC(=O)NC(C)c1ccccc1 (stereo not shown),4.94
11,OCC1(Cc2ccccc2)CCN(Cc2ccc(C(F)(F)F)cc2)CC1,-6.85
12,COc1cccc(CN2CCCC(CNC(=O)c3ccc(F)cc3)C2)c1OC (stereo not shown),-12.6
13,COC(CNC(=O)c1ccc2c(c1)ncn2-c1ccc(F)c(F)c1)OC,-5.49
14,CCCCCCn1cc(C(=O)O)c(=O)c2cc(F)c(N3CCCCC3)cc21,14
15,Cl.OC(c1ccccc1)(c1ccccc1)C1CN2CCC1CC2 (stereo not shown),-1.7
16,CCOC(=O)c1cnc2ccccc2c1NCCc1ccc(OC)c(OC)c1,-72
17,CCOc1ccc(S(=O)(=O)NCC2CCCO2)c2ccccc12 (stereo not shown),4.4
18,Cc1cccn2c(=O)c3cc(C#N)c(=O)n(CCCN4CCOCC4)c3nc12,-21.2
19,O=C1CCC(C(=O)N2CCC(CO)(Cc3ccc(Cl)cc3)CC2)=NN1,2.9
20,CC(CN1CCOCC1)OC(=O)C1COc2ccccc2O1.Cl (stereo not shown),7.15
21,CC(=O)Nc1ccc(C(=O)NC2CCCC2)cc1,6.35
22,O=C(CC1Sc2ccccc2NC1=O)NNC(=O)Nc1ccc(Cl)cc1 (stereo not shown),9.26

row,SMILES,"hERG current change (%, negative = inhibition) at 1uM [%]"
1,CCC(=O)N1CCN(c2ccc(OC)cc2[N+](=O)[O-])CC1,-0.687
2,CCOC(=O)C1(CCCc2ccccc2)CCN(C(=O)COC)CC1,10.5
3,O=C(c1cccc(N2C(=O)C3CC=CCC3C2=O)c1)N1CCCc2ccccc21 (stereo not shown),-16.3
4,O=C(c1ccc2c(c1)ncn2C1CCCCC1)N1CCC2(CC1)OCCO2,0.618
5,O=C(CC1CC2CCC1C2)NCCc1ccc(Cl)cc1 (stereo not shown),-0.305
6,Cc1cc(OC(C)C(=O)NCc2cccnc2)c2c(C)cc(=O)oc2c1 (stereo not shown),9.3
7,Cl.O=C(NCCN1CCCC1)c1cccc(Cl)c1,-13.1
8,CC(C)CN(C(=O)CN1CCN(S(=O)(=O)c2ccccc2)CC1)c1c(N)n(CC(C)C)c(=O)[nH]c1=O,-2.18
9,CN(CC#CC(O)(c1ccccc1)c1ccccc1)C(C)(C)C,-40.8
10,CCCCCn1c(N2CCC(Cc3ccccc3)CC2)nc2c1c(=O)[nH]c(=O)n2C,11.2
11,CC(=O)N1CCc2cc(Br)cc(S(=O)(=O)CCC(=O)N3CCN(c4ccccn4)CC3)c21,6.2
12,Cc1ccc(NC(=O)C(c2ccc(Cl)cc2)N2CCOCC2)cc1 (stereo not shown),16.1
13,CSc1ccccc1C(=O)N1CCC2(CC1)CC(=O)c1ccccc1O2,-27.2
14,CC(CCc1ccc(O)cc1)NCCC(c1ccccc1)c1ccccc1 (stereo not shown),-84.2
15,O=C(NCc1ccccc1)c1onc(CSc2ccc(F)cc2)c1C(=O)NCCCN1CCOCC1,-54.9
16,COc1ccc(-n2cc(-c3ccc(OC(F)F)cc3)[n+]3c2CCCCC3)cc1.[Br-],-52.9
17,Cc1[nH]nc(N)c1-c1ccc(Cl)cc1,3.97
18,O=C(NCc1ccncc1)/C(=C\c1ccc(F)cc1)NC(=O)c1ccccc1,-52.3
19,O=C(c1ccc2c(c1)OCO2)C1CCCN(Cc2cn[nH]c2-c2ccccc2)C1 (stereo not shown),-67.3
20,Cc1ccc(/C(O)=C2\C(=O)C(=O)N(CCN(C)C)C2c2ccccc2F)cc1 (stereo not shown),-6.65
21,COCCn1c(=N)c(C(=O)NCc2ccco2)cc2c(=O)n3cc(C)ccc3nc21,-92
22,Cc1ccc(S(=O)(=O)NC2CCC(C(=O)O)CC2)cc1 (stereo not shown),9.17

row,SMILES,"hERG current change (%, negative = inhibition) at 1uM [%]"
1,CCc1ccc(NC(=O)C(=O)NCCN2CCN(S(C)(=O)=O)CC2)cc1,18.2
2,O=C(c1ccc(Cl)s1)N1CCCC1,6.35
3,CC(NC(=O)c1ccccc1Cl)c1ccc(-n2ccnc2)cc1 (stereo not shown),-1.53
4,CC(OC(=O)c1ccco1)C(=O)Nc1ccc(Cl)cn1 (stereo not shown),5.93
5,CCCCN(CCCC)c1nc(-c2ccncc2)nc2ccccc12,12
6,O=C(NCC1CCCCC1)c1ccc([N+](=O)[O-])cc1,8.06
7,CN(CC1CCN(CCc2cccc(C(F)(F)F)c2)CC1)C(=O)c1ccccc1,-56.1
8,O=C1N(Cc2cccc(Cl)c2)C[C@@H]2C[C@@H](c3cccn3-c3cccnc3)N3CCC[C@@]123,3.63
9,CC(C)(C)OC(=O)N[C@H](C(=O)OC(C)(C)C)c1ccc(C(F)(F)F)cc1,12.8
10,COc1cc(NC(c2ccccc2)c2ccccc2)cc(OC)c1OC,5.7
11,CSCCC(=O)N1CCC(n2nccc2NC(=O)CCc2ccccc2)CC1,5.02
12,Cc1ccc(N2CC(C(=O)N3CCC4(CC3)CC(=O)c3ccccc3O4)CC2=O)cc1 (stereo not shown),-47.4
13,C/C(Cn1nc([N+](=O)[O-])cc1C)=N\NC(=O)COc1ccc(Cl)cc1Cl,-51.3
14,CSc1ccc(/C=C(/NC(=O)c2ccccc2)C(=O)NCCN2CCOCC2)cc1,-10.3
15,CC(C)OC(=O)CC(=O)CSc1nc2c(cc1C#N)CCC2,16.3
16,COc1ccccc1COCC(O)CNCC1(N2CCCCC2)CCCCC1.O=C(O)C(=O)O (stereo not shown),0.206
17,COc1ccc(C(=O)NCCc2ccccc2F)cc1OC1CCN(C(C)=O)CC1,12.5
18,O=C1NC2(CCCCC2)C(=O)N1Cc1cc(=O)n2ccsc2n1,6.06
19,COc1ccccc1C(=O)Nc1ccnn1C1CCN(C/C=C/c2ccc(F)cc2)CC1,-86.9
20,CCn1cc(C(=O)NCCCOC)c(=O)c2cc(S(=O)(=O)N(C)C3CCCCC3)ccc21,-2.67
21,COc1cc(C)ccc1OCc1cc(C(=O)N(C)CCCN2CCOCC2)no1,-7.67
22,CCCCCn1c(N2CCN(Cc3ccccc3)CC2)nc2c1c(=O)[nH]c(=O)n2C,-77
